Screens: PubChem BioAssay, Sanford-Burnham Center for Chemical Genomics
PLAP act = human PLAP activation; P05187; purified PLAP enzyme, luminescent substrate read-out; stronger effect = higher value; activation fold at 20 µM; actives 1.2% (n = 96,000); AID 696; in the data active means activation fold above about 2
CYP2C19 inh = blocks human cytochrome P450 2C19; CYP2C19 Supersomes, luciferin-H EGE luminescence, 30 min; actives 21% (n = 96,000); inhibition, % at 5 µM;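 active means CYP2C19 inhibition above a set limit at 5 µM in the primary screen, cut at about 50% in these data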;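 further: plate controls were negative control wells for no effect and 2.5 mM tranylcypromine positive control for full effect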
CYP2C9 act = CYP2C9 (human) activation; recombinant CYP2C9, luciferin-H conversion, luminescence; stronger effect = higher value; factor 1 = untreated enzyme, 0 = blocked; actives 1.4% (n = 96,000); AID 1024; activation factor at 5 µM;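 active means activation factor of 2 or more for CYP2C9 at a 5 µM dose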;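 further: 0 = sulfaphenazole-blocked wells and 1 = vehicle-only wells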
Target sequence (P11712 whole entry, looked up): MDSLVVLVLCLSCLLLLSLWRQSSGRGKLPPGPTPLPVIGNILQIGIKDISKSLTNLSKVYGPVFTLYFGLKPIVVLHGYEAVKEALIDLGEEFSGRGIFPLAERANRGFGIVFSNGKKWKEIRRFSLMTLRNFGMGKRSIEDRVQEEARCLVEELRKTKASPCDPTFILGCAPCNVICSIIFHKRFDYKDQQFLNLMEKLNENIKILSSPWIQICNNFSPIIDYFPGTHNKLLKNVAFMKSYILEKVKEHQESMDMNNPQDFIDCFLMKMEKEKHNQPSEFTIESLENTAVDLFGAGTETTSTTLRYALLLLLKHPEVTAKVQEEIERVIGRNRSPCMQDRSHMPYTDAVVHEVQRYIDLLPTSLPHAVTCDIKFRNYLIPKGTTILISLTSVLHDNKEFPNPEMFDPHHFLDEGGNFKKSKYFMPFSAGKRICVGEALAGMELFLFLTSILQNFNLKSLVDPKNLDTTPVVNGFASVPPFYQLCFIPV
CYP2C9 inh = blocks human cytochrome P450 2C9; P11712; CYP2C9 Supersomes, luciferin-H conversion, luminescence; inhibition, % at 5 µM; actives 20% (n = 96,000);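 active means blocking of liver enzyme CYP2C9 beyond about 50% at 5 µM, limit read from the data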
CYP2C19 act = activators of human cytochrome P450 2C19. P33261. recombinant CYP2C19, luciferin-H EGE luminescence; stronger effect = higher value; 0 = fully inhibited enzyme, 1 = untreated enzyme. activation factor at 5 µM. 96,000 tested, under 10 active;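 active means activation factor of at least 2 at 5 µM in the primary screen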;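 further: 0 = wells with 2.5 mM tranylcypromine and 1 = vehicle-only wells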
Starred values were filed as active, the others as inactive. This is a sample that favours compounds with a hit; in the whole collection about 31% have one here.

SMILES | PLAP act | CYP2C19 inh | CYP2C9 act | CYP2C9 inh | CYP2C19 act
Cc1cccc(N2C(=O)c3cccc4c(N(C)CCO)ccc(c34)C2=O)c1 | 0.8 | 26 | 0.9 | 7 | 0.7
CCOC(=O)c1c(C)n(-c2ccc(C)cc2)c2c(C(C(C)=O)C(=O)O)c(Br)c(O)c(O)c12 (configuration not stated) | 1.6 | -4 | 1 | -2 | 1
Cc1ccc(-c2nnn(CC(=O)Nc3ccc(S(=O)(=O)N4CCC(C)CC4)cc3)n2)cc1 | 1 | 8 | 0.6 | 40 | 0.9
COc1ccc(OC)c(C(C(=O)NCc2ccco2)N(C(=O)Cn2nnc3ccccc32)C(C)C)c1 (configuration not stated) | 1.3 | 62* | 0.9 | 12 | 0.4
Cc1noc(C)c1COc1ccc(C(=O)OCc2nnc(-c3ccc(Cl)cc3)o2)cc1 | 1.3 | 79* | 0 | 95* | 0.2
Cc1ccc2cc(CNC(C)C)c(=O)[nH]c2c1 | 0.9 | 4 | 1 | 4 | 1
Cc1nn(Cc2ccccc2)c(C)c1CCC(=O)O | 1.1 | 5 | 1 | -4 | 1
Nn1c(Cc2cccc3ccccc23)nnc1SCC(=O)NC1CCS(=O)(=O)C1 (configuration not stated) | 2* | 2 | 1.3 | -34 | 1
O=C(NC1CCCC1)C(c1cccs1)N(C(=O)c1ccno1)c1ccccc1 (configuration not stated) | 1 | 38 | 0.7 | 31 | 0.6
CCC(=O)N1CCc2cc(Br)cc(S(=O)(=O)C3(C(=O)OC)CC3)c21 | 1.1 | 3 | 0.8 | 22 | 1
O=C(NCCc1ccncc1)Nc1ccccc1Cl | 0.9 | 89* | 0.2 | 82* | 0.1
COC(=O)c1ccccc1NC(=O)C1CCN(C(=O)c2cc(OC)c(OC)c(OC)c2)CC1 | 1.6 | 18 | 0.1 | 91* | 0.8
N#CC1=C2SCC(O)(c3ccccc3)N2C(=O)CC1c1cccs1 (configuration not stated) | 0.9 | 82* | 0 | 99* | 0.2
COCCCn1c2nc3ccccc3nc2c2c(=O)n(Cc3cccs3)cnc21 | 1.1 | -9 | 1 | 0 | 1.1
CCC(C)NCc1ccc(C(=O)OC)o1 (configuration not stated) | 1 | 10 | 1 | 3 | 0.9
Cc1ccc(-c2nnn(CC(=O)N3CCCCC3)n2)c(-n2cnnn2)c1 | 1.2 | 6 | 1.3 | -25 | 0.9
COC(=O)c1ccc(-n2nnnc2SCc2ccccc2OC)cc1 | 1.1 | 6 | 0.6 | 42 | 0.9
O=C(Nc1cccc(F)c1)C1CCN(C(=O)c2ccc(Br)cc2)CC1 | 1.8 | 90* | 0.1 | 93* | 0.1
CCn1c(=O)c(C(=O)NCc2ccc(OC)c(OC)c2)c(O)c2ccccc21 | 1.2 | 40 | 0 | 95* | 0.6
Cc1ccc(Nc2nc(-c3ccc(S(=O)(=O)N4CCCC4)cc3)cs2)cc1C | 0.9 | -12 | 0.5 | 54* | 1.1
CCOC(=O)c1cnc(SCC(=O)Nc2cc(OC)cc(OC)c2)nc1N | 1 | 2 | 0.6 | 44 | 1
Cc1ccc(C2(C)NC(=O)N(CC(=O)NC(=O)NC3CCCC3)C2=O)cc1 (configuration not stated) | 1.2 | 17 | 0.8 | 16 | 0.8
COc1ccccc1-n1cnc(N)c1C(=O)c1ccccc1 | 1 | 36 | 1.4 | -42 | 0.6
C(=C\c1ccccc1)/CSc1nnc(-c2cccnc2)o1 | 0.9 | 55* | 0.8 | 16 | 0.4
CCN(CCCNC(=O)c1ccc(N2CCCC2=O)cc1)c1cccc(C)c1 | 1.4 | 30 | 0.9 | 13 | 0.7
SMILES | PLAP act | CYP2C19 inh | CYP2C9 act | CYP2C9 inh | CYP2C19 act
COc1ccc(CN2CC(C(=O)NCCCN3CCOCC3)CC2=O)cc1 (configuration not stated) | 1.1 | 4 | 1 | -3 | 1
COc1ccc(Br)cc1CNc1ccc(O)cc1 | 1.1 | 73* | 0.7 | 30 | 0.3
Cc1cc(C)c(S(=O)(=O)N2CCCCC2)c(C)c1-n1ncnn1 | 1 | 69* | 2.1* | -110 | 0.3
CC(=O)N1CCCc2cc(S(=O)(=O)NC(C(=O)NCc3ccc(C)cc3)C(C)C)ccc21 (configuration not stated) | 1 | -3 | 0.9 | 8 | 1
COc1ccc2[nH]c(=O)c(CN(C3CCCCC3)C(c3nnnn3Cc3ccco3)C(C)C)cc2c1 (configuration not stated) | 1.7 | 60* | 0.1 | 95* | 0.4
CCOC(=O)CCc1c(C)nc(SCCCn2c(=O)[nH]c3ccccc32)c(C#N)c1C | 0.8 | 46 | 0.4 | 64* | 0.5
Cc1cc(NS(=O)(=O)c2ccc(NC(=O)CCc3ccccc3)cc2)no1 | 1 | 13 | 0.8 | 22 | 0.9
COc1ccc(N2CC(C(=O)NC3CC(C)(C)NC(C)(C)C3)CC2=O)cc1 (configuration not stated) | 1 | -11 | 0.9 | 10 | 1.1
CCC(C)Sc1nc2c(c(=O)[nH]c(=O)n2C)n1C (configuration not stated) | 0.9 | -6 | 1.1 | -6 | 1.1
